# Bioassay records: PubChem, NMMLSC
# Rows were chosen to be rich in hits. Some 0.89% of all compounds tested hit in one or more screens of this group.
# MEP2 TOR yeast – modulators of TOR pathway MEP2-GFP in S. cerevisiae | S. cerevisiae MEP2-GFP strain, flow cytometry GFP, 3 h; 100% = DMSO control level | AID 2016 | actives 0.51% (n = 330,000) | GFP response vs DMSO, % at 10 µM;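 active = GFP response versus DMSO above a set limit, roughly screen mean plus 3 SD, cut at about 180% in these data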;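 also: median GFP fluorescence of the barcode-gated MEP2-GFP cells per well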
# CIT2-GFP yeast – yeast TOR pathway CIT2-GFP modulation; S. cerevisiae CIT2-GFP strain, flow cytometry, 3 h; 100 means same as DMSO wells; GFP response vs DMSO, % at 10 µM; actives 0.065% (n = 320,000); AID 2029;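 active = GFP response relative to DMSO above a set limit, near the screen mean plus 3 SD, cut at about 150% in these data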;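 also: ratio of well median GFP fluorescence to mean of DMSO wells on the plate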
# LAP4 TOR yeast – yeast TOR pathway LAP4-GFP modulation; S. cerevisiae LAP4-GFP multiplex, flow cytometry GFP, 3 h; median GFP as percent of DMSO wells; GFP response vs DMSO, % at 10 µM; actives 0.34% (n = 320,000); AID 2023;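 active = GFP response vs DMSO above a set limit, about the screen mean plus 3 SD, cut at about 150% in these data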
# RPL19A-GFP yeast – alters RPL19A-GFP fluorescence in TOR pathway yeast screen; S. cerevisiae RPL19A-GFP strain, flow cytometry, 3 h; stronger effect = lower value; percent response vs DMSO, % at 10 µM; actives 0.3% (n = 330,000); AID 2025;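 active = percent response vs DMSO below 50%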;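 also: median channel GFP fluorescence of the barcoded RPL19A-GFP strain; ratio of sample median GFP to plate DMSO average so 100% = DMSO; lower means less RPL19A-GFP as with rapamycin TOR inhibition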
# AGP1-GFP MLPCN – modulators of TOR pathway AGP1-GFP in S. cerevisiae; AID 2066; S. cerevisiae AGP1-GFP multiplex flow cytometry, 3 h; GFP as percent of DMSO wells; actives 0.02% (n = 320,000); GFP response vs DMSO, % at 10 µM;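 active = GFP response relative to DMSO above a set limit, near screen average plus 3 SD, cut at about 150% in these data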;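 also: median GFP channel fluorescence of the gated AGP1 strain per well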
# LAP4-GFP pick2 – second confirmation of modulators of TOR reporter LAP4-GFP in yeast; shares compounds with LAP4 TOR yeast; GFP response vs DMSO, % at 10 µM; S. cerevisiae LAP4-GFP strain, flow cytometry GFP, 3 h; actives 20% (n = 590);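 active = GFP signal as percent of the solvent control above about 150%, meaning raised reporter expression, limit read from the data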;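 also: ratio of well median GFP fluorescence to plate DMSO mean so 100% = DMSO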
# MEP2-GFP pick2 – yeast MEP2-GFP modulation, second cherry pick; shares compounds with LAP4 TOR yeast; S. cerevisiae MEP2-GFP strain, flow cytometry GFP, 3 h; GFP response vs DMSO, % at 10 µM; actives 10% (n = 590); AID 2622;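 active = GFP signal above 150% of the solvent control wells, that is a rise of more than half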;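 also: median channel GFP fluorescence of all gated yeast cells per well; ratio of median GFP to plate DMSO average so 100% = DMSO level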
# RPL19A-GFP pick2 – second confirmation of modulators of TOR reporter RPL19A-GFP in yeast; shares compounds with LAP4 TOR yeast; S. cerevisiae RPL19A-GFP strain, flow cytometry GFP, 3 h; stronger effect = lower value; 100% means same as DMSO wells; GFP response vs DMSO, % at 10 µM; actives 3% (n = 590); AID 2623;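 active = under 65% GFP response relative to DMSO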;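 also: median GFP channel fluorescence per well over the all cells gate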
# CIT2-GFP pick2 – reconfirmed modulator of CIT2-GFP TOR reporter in yeast; shares compounds with LAP4 TOR yeast; actives 8% (n = 590); AID 2624; S. cerevisiae CIT2-GFP strain, flow cytometry GFP, 3 h; DMSO control wells read 100%; GFP response vs DMSO, % at 10 µM;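 active = GFP response vs DMSO above about 150%, limit read from the data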;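 also: median green fluorescence per well over all gated yeast cells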
# AGP1 GFP CP2 – reconfirmed modulator of AGP1-GFP TOR reporter in yeast. shares compounds with LAP4 TOR yeast. S. cerevisiae AGP1-GFP strain, flow cytometry GFP, 3 h. percent response vs DMSO, % at 10 µM. 590 tested, under 10 active. AID 2643;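 active = over 150 percent of DMSO response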;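 also: median GFP channel fluorescence over all cells without mother daughter split; sample median GFP divided by mean DMSO control so 100% equals DMSO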
# s288c autofluor – yeast s288c autofluorescence artifact, counter-screen | shares compounds with LAP4 TOR yeast | S. cerevisiae s288c, 520 nm autofluorescence, flow cytometry, 3 h; stronger effect = higher value; zero means same as solvent-only cells | fluorescence change (kMESF span) at 33 µM | 610 tested, under 10 active;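 active = fluorescence span over the dose series, or activity score, above about 33, limit read from the data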
# s288c autofl DR – counter-screen for autofluorescence of TOR hits in yeast s288c; shares compounds with LAP4 TOR yeast; S. cerevisiae s288c parental, compound autofluorescence, flow cytometry, 3 h; fluorescence change (span) at 33 µM; 110 tested, under 10 active; AID 488829;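 active = fluorescence change span, or the activity score built from it, above 25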
# TORC1 bypass – wildtype yeast growth loss with TORC1 bypass cells unaffected | S. cerevisiae BY4741 spot growth rating, 48-72 h; stronger effect = lower value | 120 tested, under 10 active | shares compounds with LAP4 TOR yeast | AID 504456 | growth rating (0-3) at 30 µM;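 active = growth rating at most 1 for wild type yeast while the TORC1 bypass strain still grows fully, rated 3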
# An asterisk follows results filed as active; ? = inconclusive; . = no result shown; [ ] = remark or other dose.
SMILES,MEP2 TOR yeast,CIT2-GFP yeast,LAP4 TOR yeast,RPL19A-GFP yeast,AGP1-GFP MLPCN,LAP4-GFP pick2,MEP2-GFP pick2,RPL19A-GFP pick2,CIT2-GFP pick2,AGP1 GFP CP2,s288c autofluor,others
COc1ccccc1C1C2=C(CCCC2=O)N(CC(=O)O)C2=C1C(=O)CCC2,257.0*[may fluoresce violet],?,57.7,13.9*[may fluoresce violet],?,.,.,.,.,.,.,
O=Nc1c(-c2cccc([N+](=O)[O-])c2)nc2ncccn12,91.4,60.7,137.8,63.2,65.2,139.3,148.5,67.2,107.1,81.8,.,
O=C(CSc1ccc(-c2cccnc2)nn1)N1CCCCC1,98.3,91.4,99.0,92.8,96.7,.,.,.,.,.,.,
Cc1nn2c(-c3ccco3)nnc2c2ccccc12,90.1,75.6,86.4,64.3,60.9,93.3,93.2,66.2,95.0,67.4,.,
CCN(CC)C(=O)[C@H]1CC(CC(=O)NCCCN(C)C)C(=O)N2CCc3c([nH]c4ccccc34)[C@]12C (stereo not given in full),93.4,98.8,95.8,97.7,99.5,.,.,.,.,.,.,
CN(CC(=O)Nc1cccnc1Cl)S(=O)(=O)c1ccc(Cl)cc1,93.6,95.5,110.2,92.2,106.2,.,.,.,.,.,.,
CC(c1ccccc1)N1C(=O)/C(=C/c2ccncc2)SC1=S (stereo not given),82.0,73.4,193.7*,84.0,89.6,260.5*,124.0,78.8,98.7,97.2,0.81,
COC(=O)c1cc2c(=O)c3ccccc3oc2nc1C,100.0,93.5,91.4,94.5,87.0,.,.,.,.,.,.,
COc1ccc(C2CC(=O)C(C=NCCCO)=C(O)C2)cc1 (stereo not given),99.6,100.0,99.5,96.6,99.2,.,.,.,.,.,.,
CC1=NN(c2ccccc2)C(=O)C1C(c1ccccc1[N+](=O)[O-])C(C#N)C#N (stereo not given),.,.,.,.,.,.,.,.,.,.,.,s288c autofl DR=0.42;TORC1 bypass=3
S=C(NCCc1ccccc1)NC1CCCCCC1,95.1,104.7,110.8,107.3,101.5,.,.,.,.,.,.,
Cc1ccc(-c2nc(C)sc2CC(=O)Nc2nnc(C)s2)cc1,154.8,93.8,96.6,52.9,41.1,113.2,122.3,99.5,118.2,104.3,0,
COc1cccc(C2=NOC(C(=O)Nc3cccnc3Cl)C2)c1 (stereo not given),104.7,102.8,94.3,103.5,100.9,.,.,.,.,.,.,
Cc1cccc(C(=O)NNC(=S)NC(=O)c2ccccc2)c1,100.3,104.7,154.6*,109.2,111.4,.,.,.,.,.,0.9,
COc1cccc(/C=C2\C(=O)N(c3cccc(C)c3)C(=O)c3ccccc32)c1,95.6,74.1,154.4*,95.5,93.9,.,.,.,.,.,0,
CCOC(=O)CS(=O)(=O)c1nc(-c2ccccc2)cc(C(F)(F)F)n1,131.1,83.6,179.6*,87.6,115.3,.,.,.,.,.,0.41,s288c autofl DR=0.16;TORC1 bypass=3
Cc1cc(C)n(-c2nc(NC(C)(C)C)nc(NC(C)(C)C)n2)n1,101.7,107.9,96.2,107.3,110.5,.,.,.,.,.,.,
COc1ccc(S(=O)(=O)N2CCCCCC2)cc1C(=O)NC1(C)CCS(=O)(=O)C1 (stereo not given),101.8,105.3,102.5,100.0,104.3,.,.,.,.,.,.,
N=c1c(C(=O)NC2CCCC2)cc2c(=O)n3ccccc3nc2n1CC1CCCO1 (stereo not given),202.4*[may fluoresce red and violet],?,82.4,?,?,.,.,.,.,.,.,
C=CCN1CCN(C(=O)c2ccc3c(c2)OCO3)CC1,108.3,156.7*,95.7,99.6,108.8,104.2,103.1,97.4,100.1,102.7,.,
c1ccc2c(c1)OCC(c1nnc3sc(-c4cnccn4)nn13)O2 (stereo not given),113.9,109.1,100.1,99.8,106.7,.,.,.,.,.,.,
CNc1nc(N)cc(Nc2ccccc2F)n1,.,.,.,.,.,.,.,.,.,.,.,TORC1 bypass=3
CCOc1cc(/C=C2\NC(=S)N(c3c(C)n(C)n(-c4ccccc4)c3=O)C2=O)ccc1O,105.8,109.3,81.6,100.2,94.8,.,.,.,.,.,.,
COc1ccc(NC(=O)CCN2C(=O)c3ccccc3C2=O)c(OC)c1,97.1,99.1,93.8,97.0,96.8,.,.,.,.,.,.,
COc1cc(NC(=O)CCCc2c[nH]c3ccccc23)cc(OC)c1,108.3,103.9,101.5,111.6,104.1,.,.,.,.,.,.,
SMILES,MEP2 TOR yeast,CIT2-GFP yeast,LAP4 TOR yeast,RPL19A-GFP yeast,AGP1-GFP MLPCN,LAP4-GFP pick2,MEP2-GFP pick2,RPL19A-GFP pick2,CIT2-GFP pick2,AGP1 GFP CP2,s288c autofluor,others
CCc1c(O)nc(SCc2ccccc2)n(C(C)CC)c1=O (stereo not given),209.6*[may fluoresce violet],?,83.7,16.3*[may fluoresce violet],?,.,.,.,.,.,.,
O=S(=O)(c1ccccc1F)N1CCN(Cc2cc3c(cc2Br)OCCO3)CC1,105.6,111.6,114.7,104.7,111.4,.,.,.,.,.,.,
CNc1nc(N)c([N+](=O)[O-])c(NCC2CCCO2)n1 (stereo not given),96.6,97.0,105.5,96.0,96.2,.,.,.,.,.,.,s288c autofl DR=0.06;TORC1 bypass=3
Cc1ccsc1/C=N/Nc1ncc(Cl)cc1Cl,110.5,79.4,300.2*,.,77.2,.,.,.,.,.,1.01,
CCOc1cc(C(=O)N(C)Cc2cc3cc(OC)ccc3[nH]c2=O)cc(OCC)c1OCC,101.6,102.7,99.1,101.5,106.7,.,.,.,.,.,.,
CCN(CC)C(=S)SSC(=S)N(CC)CC,109.5,68.5,187.0*,89.2,76.4,181.4*,131.0,93.1,109.9,99.3,0.4,
Cc1[nH][nH]c(=O)c1C(c1ccccc1[N+](=O)[O-])C(C#N)C#N (stereo not given),118.8,101.8,106.2,102.2,103.5,.,.,.,.,.,.,
COc1ccc(C(=O)NC(=O)CSc2nc3nc(C)cc(C)n3n2)cc1,96.9,94.3,110.5,94.2,102.2,.,.,.,.,.,.,
